Out of some 3,400 compounds screened, about 840 (25%) were called active. Roughly 11% stayed inconclusive and do not appear here. Only a sample is shown. Results with a measured potency or affinity are listed apart. A number with no mark means an inactive call.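 The calls were made as follows: active = fitted half-maximal concentration of signal decrease at or below twice the sample's top tested concentration; inconclusive = flat curve between -70 and -30 percent, or poor fit; inactive = flat within 30 percent, signal rise, or potency above limit.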
Assay: inhibitors of Toxoplasma growth in IFN-γ-primed HeLa – cell-based, ME49Luc, luciferase, 72 h, dose response (AID 1259418)
Settings: T. gondii ME49Luc in IFN-y HeLa, active compounds read low, -100% = high-dose IFN-γ control wells; at 19.5 µM unless noted
Work on `CCc1nc(OCC(=O)Nc2cccc(OC)c2)c2ccccc2n1` yielded a max activity of 13.8% [at 0.16 µM]. In the case of `O=C(CCCCCn1c(=S)[nH]c2cc3c(cc2c1=O)OCO3)N1CCC(O)(c2cccc(C(F)(F)F)c2)CC1`, the max activity was -29.1% [at 10 µM]. Work on `Cc1cccc(C2=NC3(CCN(C(=O)c4ccc(C(C)(C)C)cc4)CC3)NC2=O)c1` yielded a max activity of 16.7% [at 2.6 µM]. For `O=C(c1ccc2c(=O)n(CCC3=CCCCC3)c(=S)[nH]c2c1)N1CCC(O)(c2cccc(C(F)(F)F)c2)CC1`, the max activity was -24.9% [at 10 µM]. With `CCCn1c(=S)[nH]c2cc(C(=O)N3CCC(O)(c4cccc(C(F)(F)F)c4)CC3)ccc2c1=O` the max activity was 18.8% [at 0.16 µM]. `COc1ccccc1-c1nc(Cn2nnc(-c3nc(-c4ccccn4)no3)c2C)c(C)o1` gave a max activity of 50.4%. `C=CCN1C(=O)CC[C@H]2[C@@H]1CCN2S(=O)(=O)CC` gave a max activity of 48.3%. `Cc1ccc(CSc2ccc(-c3sc(-c4ccc(F)cc4)nc3C)nn2)cc1` showed a max activity of 12.3% [at 0.16 µM]. Work on `Cc1cc(C)c2c(=O)n(Cc3nc(-c4ccc(C(C)C)cc4)oc3C)c(=O)n(-c3ccccc3)c2n1` yielded a max activity of -13.2% [at 5 µM]. In the case of `CCCN1CCc2nc(SCc3nc(-c4cccc(Cl)c4)oc3C)[nH]c(=O)c2C1`, the max activity was 10.2% [at 0.68 µM]. For `COCC1COCCC12CCN(C(=O)c1ccc(C)nc1)CC2` (configuration not stated), the max activity was 18.7%. `Cc1ccc(NC(=O)N2CCc3nc(-c4ccccc4)sc3C2)cc1C` showed a max activity of -7.49% [at 2.6 µM]. Compound `Cc1cccc(-c2nc(Cn3nnc(-c4nc(-c5cccc(C(F)(F)F)c5)no4)c3C)c(C)o2)c1` has a max activity of 8.75% [at 1.35 µM]. With `O=C(Nc1ccc(-c2nc(-c3ccccc3)co2)cc1)Nc1ccc2c(c1)OCO2` the max activity was 19.1% [at 0.16 µM]. With `Cc1ccccc1NC(=O)CN1CCC2(CC1)N=C(c1ccc(Cl)cc1)C(=O)N2` the max activity was -13.7% [at 1.35 µM]. `O=C(NCCc1c[nH]c2ccccc12)C1CCN(c2ncnc3c2oc2ccccc23)CC1` showed a max activity of 11.9% [at 0.68 µM]. `COc1ccc(-c2nc(N3CCN(c4ccc(F)cc4)CC3)c3ccccc3n2)cc1` showed a max activity of 13.7% [at 10 µM]. `CCn1nnc2c(NCCSc3c[nH]c4ccccc34)ncnc21` showed a max activity of -13.5% [at 0.68 µM]. `COc1ccc(-n2ncc3c(NC4CCCCCCCCCCC4)ncnc32)cc1` gave a max activity of 21.4% [at 1.35 µM]. Work on `Cc1cccc(-c2nc(CSc3nc4c(c(=O)[nH]3)CN(Cc3ccc(Cl)cc3)CC4)c(C)o2)c1` yielded a max activity of 23.2% [at 0.16 µM]. `O=S(=O)(c1cccs1)N1CCC2(CC1)NCCN=C2NCc1ccccc1F` gave a max activity of -35.7%. For `COc1ccccc1CNC1=NCCNC12CCN(S(=O)(=O)c1cccs1)CC2`, the max activity was -16.5% [at 0.68 µM]. For `CCc1ccc(S(=O)(=O)N2CCC3(CC2)NCCN=C3NCc2ccccc2OC)cc1`, the max activity was 11.2% [at 0.16 µM]. For `O=S(=O)(c1ccc(Cl)s1)N1CCC2(CC1)NCCN=C2NC1CCCC1`, the max activity was 13.4%. With `COC[C@H]1CN(CC2CC2)C[C@@]12CCN(CCc1ccccc1)C2` the max activity was 24%. Compound `CCCN1CCc2nc(SCc3nc(-c4ccc(OC)cc4OC)oc3C)[nH]c(=O)c2C1` has a max activity of 66.7%. With `COc1ccc(-c2nc(Nc3ccc(C)c(C)c3)c3ccccc3n2)cc1` the max activity was 21.6% [at 0.16 µM]. With `CC1(C)C2CCC1(CS(=O)(=O)O)C(=O)/C2=C\c1ccc(/C=C2/C(=O)C3(CS(=O)(=O)O)CCC2C3(C)C)cc1` the max activity was 14.9%. With `CCn1c(C2CCCN(C(=O)CCN3CCCCCC3=O)C2)nn(C)c1=O` (configuration not stated) the max activity was 20.9%. Work on `CN1C(=O)CCc2cc(NC(=O)c3ccnn3C)ccc21` yielded a max activity of 26.8%. `Cc1cc2cc(CNc3ncnc4c3nnn4C)ccc2[nH]1` gave a max activity of 9.49% [at 10 µM]. `COc1ccc(C)cc1NC(=O)Nc1ccc(-c2nc(-c3cccc(Br)c3)co2)cc1` gave a max activity of -11.7% [at 0.35 µM]. In the case of `CC1CCCCN1CCNS(=O)(=O)c1cc(-c2nc(C(C)(C)C)cs2)cs1` (configuration not stated), the max activity was -20.5%. Compound `COc1ccc(-c2nc(N3CCC(Cc4ccccc4)CC3)c3ccccc3n2)cc1` has a max activity of 16.4%. For `Cc1ccc(-c2coc(-c3ccc(NC(=O)Cc4cccs4)cc3)n2)cc1`, the max activity was -53.8% [at 0.68 µM]. `COc1cccc(CNC2=NCCNC23CCN(S(=O)(=O)c2ccc(C(C)C)cc2)CC3)c1` gave a max activity of -13.5% [at 0.35 µM]. Work on `Cc1nc(CCNC(=O)[C@H]2CCCN2S(=O)(=O)c2ccc(C(C)(C)C)cc2)cs1` yielded a max activity of 7.93% [at 5 µM]. With `CCCCC(=O)N1CCC(C(=O)NCCc2csc(-c3ccccc3)n2)CC1` the max activity was 6.78% [at 2.6 µM]. `CCc1nc(OCC(=O)Nc2ccc3c(c2)OCO3)c2ccccc2n1` showed a max activity of 23.2% [at 10 µM]. With `CCOC(=O)C1CCCN(S(=O)(=O)c2cc(-c3nc(C)c(C)s3)sc2C)C1` (configuration not stated) the max activity was 14.9% [at 0.16 µM]. Work on `COc1ccc2c(c1)NC1(CCN(C(=O)c3ccc(C(C)(C)C)cc3)CC1)c1cccn1-2` yielded a max activity of -6.3% [at 0.35 µM]. Work on `CN1C(=O)CCc2cc(NC(=O)C3CCCO3)ccc21` (configuration not stated) yielded a max activity of 17.1%. Work on `COc1ccc(N(Cc2nc(-c3ccccc3)oc2C)S(=O)(=O)c2cccs2)cc1` yielded a max activity of 14.6%. `COc1cccc(-c2nc(CN(c3ccc(C)cc3)S(=O)(=O)c3cccs3)c(C)o2)c1OC` showed a max activity of 2.85%. For `CCOc1ccc(N(Cc2nc(-c3ccccc3OCC)oc2C)S(=O)(=O)c2cccs2)cc1`, the max activity was 8.57% [at 10 µM]. `COc1ccccc1-c1nc(Cn2nnc(-c3nc(-c4ccc(SC)cc4)no3)c2C)c(C)o1` gave a max activity of 10.9% [at 0.16 µM]. Work on `CCOc1ccc(NC(=O)Nc2ccc(-c3nc(-c4cc(C)ccc4C)co3)cc2)cc1` yielded a max activity of -9.48% [at 1.35 µM].
